High-throughput results deposited in PubChem BioAssay by National Center for Advancing Translational Sciences (NCATS).
This is a sample that favours compounds with a hit; in the whole collection about 19% have one here.
DT40 TDP1 no CPT = qHTS for Inhibitors of human tyrosyl-DNA phosphodiesterase 1 (TDP1): qHTS in cells in absence of CPT; 420,000 tested, 15% active; Potency, µM (series often up to 46.2 µM), inactives show at the highest dose activity change, negative = growth inhibition, usual class: inhibitors; DT40 Tdp1-/- hTDP1 cells, no CPT, ATP luminescence, 48 h; AID 686978, 2013; further: potency means the concentration at half of the fitted maximal effect; nearly all actives have a fitted effect of over 55% in size
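Stably hTDP1-transfected Tdp1-null chicken DT40 cells were treated with library compounds minus camptothecin and grown for at least 48 hr at 37 °C, after which cellular ATP was quantified by luminescence.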
TDP1 cell CPT = qHTS for Inhibitors of human tyrosyl-DNA phosphodiesterase 1 (TDP1): qHTS in cells in presence of CPT; chicken DT40 Tdp1-/-;hTDP1 cells + 20 nM CPT, ATP luminescence, 48 h; Potency, µM (titrated, usually from 46.2 µM), inactives show at the highest dose activity change, negative = growth inhibition, most hits filed as inhibitors; 420,000 tested, 12% active; AID 686979, 2013; further: potency means the concentration at half of the fitted maximal effect; nearly all actives have a fitted effect of over 55% in size
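Cell growth measured by CellTiter-Glo luminescence after a minimum 48 h, 37 C compound exposure with 20 nM CPT in Tdp1-knockout DT40 cells stably expressing hTDP1, seeded 400/well; qHTS titration format.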
HT1080NT lethal = qHTS for induction of synthetic lethality in tumor cells producing 2HG: qHTS for the HT-1080-NT fibrosarcoma cell line; 360,000 tested, 1.6% active; AID 686970, 2013; Potency, µM (highest dose often 46.1 µM), for the others: top-dose activity, negative = less viability, hits mostly cytotoxic; HT-1080-NT fibrosarcoma viability, CellTiter-Glo ATP luminescence, 48 h;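 further: NT is the 2HG producing partner of a matched IDH1 knockdown line; potency means the concentration at half of the fitted maximal effect; 0% = DMSO-treated cells and -100% = media-only wells without cells; nearly all actives have a fitted effect of over 55% in size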
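Luminescent CellTiter-Glo readout after 48 hours of compound exposure at 37 degrees C defined viability of HT-1080-NT cells. Activity was normalized to DMSO wells and cell-free media wells; concentration-response curves were fitted and assigned curve classes.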
IL1B secr inh = qHTS for Inhibitors of Inflammasome Signaling: IL-1-beta AlphaLISA Primary Screen; THP-1 LPS/ATP IL-1B secretion, AlphaLISA, 16 h; hits give low values; activity change, % at 57.5 µM; 360,000 tested, 4.7% active; in the data active means activity change below about -50%; inconclusive means mostly about -30% to -49%
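THP-1 cells pretreated 1 hr with compounds (up to 57.5 uM final), then stimulated with LPS (250 ng/mL final) plus ATP (1.25 mM final); secreted IL-1B measured by AlphaLISA after 16 hr, decreased signal indicating inhibition.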
HT1080 IDH1KD tx = qHTS for induction of synthetic lethality in tumor cells producing 2HG: qHTS for the HT-1080-IDH1KD cell line; Potency, µM (top dose mostly 46.1 µM), without a hit: at the top dose activity, negative = toxicity, actives largely listed as cytotoxic; 360,000 tested, 2% active; HT-1080 IDH1 knockdown viability, ATP luminescence, 48 h;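 further: potency means the concentration at half of the fitted maximal effect; 0% = DMSO wells and -100% = cell-free medium wells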
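% activity derives from luminescence (CellTiter-Glo), normalised to DMSO and no-cell wells. HT-1080-IDH1KD cells, 750/well, had 48 h compound exposure at 37 °C.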
Active calls of the source: *; [ ] = dose if it differs, or a comment. Unless noted, the call rests on the fitted dose curve; in most records, active means well fitted curve in the direction sought with a large enough effect; inconclusive means small, poorly fitted or top-dose-only effect, or another doubt; inactive means no such curve, though single readings can be large; an effect the other way counts as inactive or inconclusive. Unless noted, on the % scale 0 is the no-effect control and ±100 the full control effect.

Results for Cc1cc(OC(=O)c2ccccc2Br)c([N+](=O)[O-])c(=O)[nH]1 ?
DT40 TDP1 no CPT: 4.8%; TDP1 cell CPT: 33.2%; HT1080NT lethal: -2.2%; IL1B secr inh: 10.8; HT1080 IDH1KD tx: 2.3%

What do the screens show for `COc1ccc(N2C(=O)CCC(C(=O)NCCCN3CCC(C)CC3)C2c2ccc(OC)c(OC)c2)cc1` (stereo unspecified)?
DT40 TDP1 no CPT: -0.8%; TDP1 cell CPT: -11.7%; HT1080NT lethal: 0.0%; IL1B secr inh: -4.1; HT1080 IDH1KD tx: 12.3%

How did c1ccc(CCNc2nnnn2-c2ccccc2)cc1 do in these assays?
DT40 TDP1 no CPT: inconclusive; TDP1 cell CPT: -7.8%; HT1080NT lethal: -4.5%; IL1B secr inh: 0.6; HT1080 IDH1KD tx: -3.2%

How did CCCC(=O)NC(C)c1nc2ccccc2n1C (stereo unspecified) do in these assays?
DT40 TDP1 no CPT: -4.8%; TDP1 cell CPT: -6.9%; HT1080NT lethal: 12.8%; IL1B secr inh: 2.4; HT1080 IDH1KD tx: -0.7%

Results for COc1ccc(NC(=O)c2ccc(S(=O)(=O)N(C)c3ccccc3)cc2)cn1 ?
DT40 TDP1 no CPT: inconclusive; TDP1 cell CPT: 14.6µM*; HT1080NT lethal: 1.6%; IL1B secr inh: -29.6; HT1080 IDH1KD tx: -2.0%

Results for COc1ccc(C)cc1S(=O)(=O)N(C)CC(=O)Nc1ccc2c(c1)OCO2 ?
DT40 TDP1 no CPT: -21.5%; TDP1 cell CPT: 4.0%; HT1080NT lethal: -18.1%; IL1B secr inh: -5.6; HT1080 IDH1KD tx: -21.9%

Results for O=C(NCCc1ccccc1)C1CCC(CNS(=O)(=O)c2ccc(F)cc2)CC1 (stereo unspecified) ?
DT40 TDP1 no CPT: 22.2%; TDP1 cell CPT: 1.6%; HT1080NT lethal: 10.8%; IL1B secr inh: 26.9; HT1080 IDH1KD tx: 9.7%

How did Cc1cccc(NC(=S)N/C(=N/S(=O)(=O)c2ccccc2)c2ccccc2)c1 do in these assays?
DT40 TDP1 no CPT: inconclusive; TDP1 cell CPT: -1.7%; HT1080NT lethal: -6.2%; IL1B secr inh: -0.4; HT1080 IDH1KD tx: 14.7%

Results for O=C(NCc1ccco1)c1ccc2c(c1)N(Cc1ccccc1)C(=O)CS2=O (stereo unspecified) ?
DT40 TDP1 no CPT: -8.7%; TDP1 cell CPT: -27.2%; HT1080NT lethal: 3.7%; IL1B secr inh: 9.8; HT1080 IDH1KD tx: 13.1%

What do the screens show for `O=C(Nc1ccc(Br)cc1F)c1ccc2c(c1)N(Cc1ccccc1)C(=O)CS2=O` (stereo unspecified)?
DT40 TDP1 no CPT: 13µM*; TDP1 cell CPT: 9.2µM*; HT1080NT lethal: inconclusive; IL1B secr inh: -57.5*; HT1080 IDH1KD tx: -27.3%

What do the screens show for `O=c1oc(CCCO)cc2ccccc12`?
DT40 TDP1 no CPT: -4.3%; TDP1 cell CPT: -1.9%; HT1080NT lethal: 6.8%; IL1B secr inh: 32.8; HT1080 IDH1KD tx: 8.0%

Results for COc1ccc(/C=C2\SC(=O)N(CC(=O)Nc3ccc(F)cc3)C2=O)cc1O ?
DT40 TDP1 no CPT: 14.6µM*; TDP1 cell CPT: inconclusive; HT1080NT lethal: -0.9%; IL1B secr inh: inconclusive; HT1080 IDH1KD tx: -22.9%

How did CCC(C)Oc1cc(-c2ccnc(Nc3cccc(Cl)c3)n2)ccn1 (stereo unspecified) do in these assays?
DT40 TDP1 no CPT: inconclusive; TDP1 cell CPT: inconclusive; HT1080NT lethal: -26.5%; IL1B secr inh: -85.8*; HT1080 IDH1KD tx: inconclusive

What do the screens show for `CC1(C)CC(=O)C2=C(C1)OC(N)=C(C#N)C2c1cn(-c2ccccc2)nc1-c1ccc(F)cc1` (stereo unspecified)?
DT40 TDP1 no CPT: inconclusive; TDP1 cell CPT: 14.6µM*; HT1080NT lethal: inconclusive; IL1B secr inh: inconclusive; HT1080 IDH1KD tx: inconclusive

How did Cc1ccc(NS(=O)(=O)c2cccc(C(=O)NC3CCN(Cc4ccccc4)CC3)c2)c(C)c1 do in these assays?
DT40 TDP1 no CPT: inconclusive; TDP1 cell CPT: 9.2µM*; HT1080NT lethal: inconclusive; IL1B secr inh: inconclusive; HT1080 IDH1KD tx: inconclusive

What do the screens show for `COc1ccc(-n2c(NN)nc3sc4c(c3c2=O)CCCC4)cc1`?
DT40 TDP1 no CPT: inconclusive; TDP1 cell CPT: -3.4%; HT1080NT lethal: inconclusive; IL1B secr inh: -14.6; HT1080 IDH1KD tx: inconclusive
